Assay outcomes: PubChem, several laboratories
E coli growth-1: reduces bacterial viability in AddAB counter-screen | inhibition, % at 11.9 µM | actives 0.27% (n = 330,000) | E. coli V3065 growth, OD600 absorbance, 18 h;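 active = inhibition above the campaign's mean inhibition across all tested compounds plus 3 SD, cut at about 9.9% in these data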;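 note: uninfected addAB+ strain grown without phage in ampicillin broth; 0% = DMSO wells and 100% = ciprofloxacin 0.95 µg/ml wells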
AddAB inh: less growth of phage-infected E. coli with AddAB | E. coli expressing H. pylori AddAB, absorbance growth | inhibition, % at 11.9 µM | actives 0.29% (n = 330,000); in the data active = inhibition above about 12%;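 note: 0% = vehicle wells of infected cells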
phage Ecoli inh: E. coli growth loss with phage present; inhibition, % at 11.9 µM; actives 0.26% (n = 360,000); AID 651602; growth absorbance; in the data active = inhibition above about 11%
E coli growth-2: E. coli growth inhibition; Escherichia coli growth, OD600, 23 h; active compounds read low; actives 0.21% (n = 330,000); OD600 absorbance (no concentration beside the values); AID 1053175;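 active = OD600 absorbance below the run mean of sample wells minus 3.6 SD, in any replicate, cut at about 0.56 in these data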
Tat export inh: inhibitors of E. coli Tat protein transport | E. coli MC4100 TorA-mCherry Tat export, fluorescence | inhibition, % at 10 µM | AID 488895 | actives 0.036% (n = 340,000);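 active = mean replicate inhibition at least 50% and at least half of replicates individually reaching 50%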;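 note: exported cargo escapes ClpAP degradation while cytoplasmic cargo is degraded and loses fluorescence; 0% = median of neutral control wells and 100% = median of NaSCN control wells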
RecBCD conf: confirmation: growth loss of phage-infected RecBCD+ E. coli (RecBCD inhibitor screen); shares compounds with phage Ecoli inh; E. coli V66 + T4 2- phage, growth OD; inhibition, % at 11.9 µM; actives 45% (n = 890);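 active = mean inhibition over triplicates exceeding the hit threshold derived in the original primary screen, cut at about 11% in these data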
Ecoli viability: counter-screen for RecBCD inhibitors: inhibitors of bacterial viability. E. coli viability, absorbance (OD) growth. inhibition, % at 11.9 µM. shares compounds with phage Ecoli inh. actives 29% (n = 890); in the data active = inhibition above about 20%;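 note: E. coli strain V66 grown with compound alone and no phage infection; 0% = bacteria with DMSO vehicle only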
AddAB phage OD: growth loss of phage-infected AddAB E. coli, RecBCD counter-screen; actives 45% (n = 890); E. coli expressing H. pylori AddAB + T4 phage, OD growth; gene 2 mutant T4, recBCD-deleted host; AID 651984; shares compounds with phage Ecoli inh; inhibition, % at 11.9 µM;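 active = mean inhibition above the solvent-only control wells' mean plus 3 SD, cut at about 22% in these data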;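 note: higher means less bacterial growth from phage killing when AddAB is blocked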
Active calls of the source: *. Compounds with a hit are over-represented: about 0.51% of the library has one in this group of screens.

`Oc1ccc(/C=N/NC(=S)Nc2cccnc2)c(O)c1O` gave phage Ecoli inh 14.7*, Tat export inh 2.0, RecBCD conf 11.3*, Ecoli viability 12.1 and AddAB phage OD 32.5*.
Screening COc1ccc(OC)c(C2C/C(=N/O)C(C)C(c3cc(OC)ccc3OC)N2)c1 (centres undefined) returned phage Ecoli inh 1.0 and Tat export inh -1.1.
For O=C(Cn1ccccc1=S)c1ccc(Cl)c(Cl)c1 the results were E coli growth-1 3.0, AddAB inh 7.7, phage Ecoli inh 3.1 and E coli growth-2 0.624.
C#CCOCCOCCOCCNc1nc(OC)nc(N2CCN(C(=O)C(CCCCN)n3cc(C(N)CO)nn3)CC2)n1 (centres undefined) was read as E coli growth-2 0.681.
O=C1NC(=S)S/C1=C\C=C\c1ccc([N+](=O)[O-])o1 was read as phage Ecoli inh 95.7*, E coli growth-2 0.0705*, Tat export inh 67.6*, RecBCD conf 99.3*, Ecoli viability 99.2* and AddAB phage OD 99.2*.
CC(=O)Nc1cccc(NC(=O)CSc2ccc(-c3ccccn3)nn2)c1 was read as E coli growth-1 3.6, AddAB inh 5.2, phage Ecoli inh 9.5, E coli growth-2 0.638 and Tat export inh -4.9.
`CC1(C)SC2C(NC(=O)COc3ccccc3)C(=O)N2C1C(=O)OCc1ccccc1` (centres undefined) gave E coli growth-2 0.661.
For O=C(N/N=C/c1ccc(O)cc1O)c1ccc(NC(=O)C2CCCCC2)cc1 the results were E coli growth-1 29.3*, AddAB inh 23.5*, phage Ecoli inh 23.5*, Tat export inh -15.1, RecBCD conf 14.0*, Ecoli viability 18.5 and AddAB phage OD 18.0.
Cc1cc(SCC(=O)NN=Cc2ccc(O)cc2O)c(C)cc1Br was read as E coli growth-2 0.696.
O=C(CN1CCOCC1)NN=Cc1ccc([N+](=O)[O-])o1 was read as phage Ecoli inh 17.4*, RecBCD conf 10.4, Ecoli viability 9.5 and AddAB phage OD 53.8*.
O=[N+]([O-])c1ccc(N2CCN(Cc3ccccc3)CC2)s1 was read as E coli growth-1 -0.6, AddAB inh -0.5, phage Ecoli inh 1.0, E coli growth-2 0.659 and Tat export inh 7.4.
`O=C(NCCC1=CCCCC1)C1CCN(S(=O)(=O)c2ccccc2)CC1` gave E coli growth-1 -2.6, AddAB inh -2.2, phage Ecoli inh 3.5, E coli growth-2 0.686 and Tat export inh -2.4.
`COC(=O)C1N2C(=O)C(NC(=O)COc3ccccc3)C2SC1(C)C` (centres undefined) gave E coli growth-2 0.648.
Cc1ccc(/C=N/NC(=O)C2(C)CC2(Br)Br)cc1 (centres undefined) was read as E coli growth-1 2.5, AddAB inh -0.2, phage Ecoli inh 1.5 and Tat export inh 2.7.
O=[N+]([O-])c1ccc(NC(c2ccccc2)c2ccc3cccnc3c2O)cc1 (centres undefined) was read as phage Ecoli inh 7.0, E coli growth-2 0.742 and Tat export inh 3.2.
For O=C(O)C1=CC(c2ccc(Br)cc2)CC(OCCCCO)O1 (centres undefined) the results were E coli growth-2 0.671.
`COc1ccccc1S(=O)(=O)Cc1ccc(C(=O)N2CCOCC2)o1` gave E coli growth-1 0.6, AddAB inh 5.0, phage Ecoli inh 34.6*, E coli growth-2 0.723, Tat export inh -6.3, RecBCD conf -1.0, Ecoli viability -1.2 and AddAB phage OD -0.1.
`O=C(Nc1cc([N+](=O)[O-])c2[nH]c(=O)c3ccccc3c2c1)C(F)(F)F` gave phage Ecoli inh 13.7*, Tat export inh 5.8, RecBCD conf 11.9*, Ecoli viability 15.4 and AddAB phage OD 95.7*.
For NC(=S)NN=Cc1nccc2ccccc12 the results were phage Ecoli inh 20.7*, E coli growth-2 0.459*, Tat export inh -11.2, RecBCD conf 28.9*, Ecoli viability 38.9* and AddAB phage OD 31.8*.
Screening CC(CN1CCC(Cc2ccccc2)CC1)C(O)c1ccc(O)cc1 (centres undefined) returned E coli growth-2 0.684.
COc1ccc(OC)c(C(=O)Cn2nnc(-c3ccc(N4CCOCC4)cc3)n2)c1 was read as E coli growth-1 -0.3, AddAB inh 0.3, phage Ecoli inh 12.1*, E coli growth-2 0.746, Tat export inh -5.0, RecBCD conf -1.3, Ecoli viability -1.8 and AddAB phage OD 2.5.
`Cc1ccc2ccc(C(Nc3ccccc3)c3ccccc3)c(O)c2n1` (centres undefined) gave phage Ecoli inh 12.5*, RecBCD conf 3.2, Ecoli viability 5.0 and AddAB phage OD 11.5.
Screening Oc1ccccc1C=NNC(=S)NN=Cc1ccccc1O returned phage Ecoli inh 12.7*, E coli growth-2 0.571, Tat export inh -2.3, RecBCD conf 12.9*, Ecoli viability 13.4 and AddAB phage OD 37.6*.
COc1ccccc1NC(=S)NC(NC(=O)c1ccco1)C(Cl)(Cl)Cl (centres undefined) was read as E coli growth-1 8.3, AddAB inh 11.3, phage Ecoli inh 11.4*, E coli growth-2 0.641, Tat export inh -23.2, RecBCD conf 2.3, Ecoli viability 4.5 and AddAB phage OD 6.9.
`CN(C(=O)c1cc(COc2ccc(F)c(F)c2)on1)C1CCOC1` (centres undefined) gave E coli growth-1 0.3, AddAB inh -10.8, phage Ecoli inh 11.2*, E coli growth-2 0.65, Tat export inh -5.5, RecBCD conf -0.8, Ecoli viability -0.8 and AddAB phage OD 3.5.
O=[N+]([O-])c1ccc(NN=C/C=C/c2ccco2)cc1 was read as E coli growth-2 0.632.
For Cc1ccc(C)c(NS(=O)(=O)c2c(C)nc3sccn3c2=O)c1 the results were E coli growth-1 0.3, AddAB inh -2.0, phage Ecoli inh 98.6*, E coli growth-2 0.697, Tat export inh -9.7, RecBCD conf -1.9, Ecoli viability -2.0 and AddAB phage OD -2.4.
`O=C1CCC=CCC(CC(=O)N(CCO)Cc2ccccc2)C(=O)NCC(c2ccccc2)O1` (centres undefined) gave E coli growth-2 0.662.
O=C(NN=Cc1cc([N+](=O)[O-])ccc1O)c1cccc2cc[nH]c12 was read as E coli growth-2 0.712.
`CCOC(=O)C1C2COc3ccccc3C2N2C(=O)c3cc(F)c(F)cc3NC(=O)[C@@]12C` (some centres undefined) gave E coli growth-2 0.692.
